{"source": "PubChem BioAssay AID1741", "about": "(Vanderbilt High Throughput Screening Facility, 2009)", "note": "Hit rate of the full screen: of about 1,700 compounds, about 150 (8.8%) were called active. About 19% were inconclusive and are not listed. These entries were drawn from the full list. A number with no mark means an inactive call.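 The calls were made as follows: active = fluorescence change differing from the plate's solvent-only control wells at 99.7% confidence in both duplicates, whether higher or lower; inconclusive = differs from solvent controls in only one of two duplicates; inactive = the rest.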"}
{"target": "Muscarinic acetylcholine receptor M4 (Rattus norvegicus) (UniProt P08485)", "sequence (P08485 whole entry, looked up)": "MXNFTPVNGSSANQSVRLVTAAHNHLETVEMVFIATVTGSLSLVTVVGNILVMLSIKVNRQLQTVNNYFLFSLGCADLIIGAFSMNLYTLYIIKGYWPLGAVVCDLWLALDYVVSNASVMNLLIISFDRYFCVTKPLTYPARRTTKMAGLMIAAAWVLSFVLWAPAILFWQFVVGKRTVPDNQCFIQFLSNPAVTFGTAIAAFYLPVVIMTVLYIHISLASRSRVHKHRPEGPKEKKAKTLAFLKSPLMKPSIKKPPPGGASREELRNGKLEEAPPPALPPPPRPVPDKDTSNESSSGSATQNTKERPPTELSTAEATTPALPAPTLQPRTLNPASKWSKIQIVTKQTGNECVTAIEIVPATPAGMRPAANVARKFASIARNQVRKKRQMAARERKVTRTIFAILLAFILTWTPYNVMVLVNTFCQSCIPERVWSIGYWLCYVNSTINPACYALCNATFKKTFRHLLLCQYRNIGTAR", "experiment": "rat M4 muscarinic receptor activation – cell-based, agonist mode, counter-screen for M1 allosteric modulator project, confirmation (AID 1741)", "settings": "CHO M4/Gqi5 cells, Fluo-4 calcium fluorescence, at 10 µM, actives lie on both sides"}
{"molecule": "CC(NC(=O)CSc1nc2c(cc1C#N)CN(C)CC2)c1ccccc1", "note": "(stereo unspecified)", "fluorescence change (max-min)": -18.9}
{"molecule": "CCOc1ccc(NC(=O)N2CC=C(n3c(=O)[nH]c4ccccc43)CC2)cc1", "fluorescence change (max-min)": -26.4}
{"molecule": "CCOC(=O)c1cc2n(c1N)-c1ccccc1C2=O", "fluorescence change (max-min)": "2020 (active)"}
{"molecule": "O=C(O)c1ccc(COCC(F)(F)F)cc1", "fluorescence change (max-min)": -14}
{"molecule": "c1n[nH]c(NCc2ccc3c(c2)OCO3)n1", "fluorescence change (max-min)": -28.2}
{"molecule": "Cc1nc(CNS(=O)(=O)c2ccc(Oc3ccccc3)cc2)cs1", "fluorescence change (max-min)": 2.92}
{"molecule": "COc1ccc2[nH]c(=O)c(CN(CC3CCCO3)C(=O)Nc3ccccc3)cc2c1", "note": "(stereo unspecified)", "fluorescence change (max-min)": -53.6}
{"molecule": "CC(C[N+](C)(C)C)OC(N)=O", "note": "(stereo unspecified)", "fluorescence change (max-min)": 11.8}
{"molecule": "COc1ccc(NC(=O)C2CCCN(S(=O)(=O)c3cccc4cccnc34)C2)cc1OC", "note": "(stereo unspecified)", "fluorescence change (max-min)": -56.1}
{"molecule": "Cc1nc2ccccc2c2oc(C(=O)NCC3CCCO3)cc12", "note": "(stereo unspecified)", "fluorescence change (max-min)": -66.7}
{"molecule": "CCOc1nc(-c2ccc(OC)cc2)ccc1-c1noc(-c2cc(OC)c(OC)c(OC)c2)n1", "fluorescence change (max-min)": 18.4}
{"molecule": "Cn1c(C(=O)NCCc2ccsc2)cc2c(=O)n(C)c3ccccc3c21", "fluorescence change (max-min)": -42.5}
{"molecule": "Cc1cc2cc(CN(Cc3cccs3)Cc3nnnn3CC3CCCO3)c(=O)[nH]c2cc1C", "note": "(stereo unspecified)", "fluorescence change (max-min)": -27}
{"molecule": "Cc1ccc(S(=O)(=O)Nc2ccc3ncccc3c2)cc1", "fluorescence change (max-min)": -7.21}
{"molecule": "C(=N\\n1cnnc1)/c1cccnc1", "fluorescence change (max-min)": -25.3}
{"molecule": "N#CC1=C(N)Oc2c(sc3ccccc23)C1c1ccco1", "note": "(stereo unspecified)", "fluorescence change (max-min)": 50}
{"molecule": "COCCNC(=O)C(c1ccc(C)o1)N(Cc1cccs1)C(=O)c1snc(C(N)=O)c1N", "note": "(stereo unspecified)", "fluorescence change (max-min)": -6.44}
{"molecule": "COc1ccccc1NC(=O)CSc1nnc(Cn2nnc(-c3ccccc3)n2)n1-c1ccccc1", "fluorescence change (max-min)": -51.1}
{"molecule": "O=C(Nc1cccc(-c2nnc(-c3ccccc3)o2)c1)C1CCCO1", "note": "(stereo unspecified)", "fluorescence change (max-min)": -67.5}
{"molecule": "O=C(NCCc1ccc2c(c1)OCCO2)c1cc2ccccc2o1", "fluorescence change (max-min)": -9.99}
{"molecule": "FC(F)(F)COc1nc(N2CCCCC2)nc(N2CCNCC2)n1", "fluorescence change (max-min)": -26.5}
{"molecule": "COc1cccc2c(C)c(C(=O)O)[nH]c12", "fluorescence change (max-min)": -9.04}
{"molecule": "COc1ccc(CCNC(=O)C2CCN(c3nn4c(=O)cc(C)nc4s3)CC2)cc1OC", "fluorescence change (max-min)": -40}
{"molecule": "COc1cc(C(=O)Nc2oc(-c3ccccc3)c(-c3ccccc3)c2C#N)cc(OC)c1OC", "fluorescence change (max-min)": -47.4}
{"molecule": "COc1cccc(-n2cc3c(c2-c2ccccc2)c(=O)n(C)c(=O)n3C)c1", "fluorescence change (max-min)": -42.2}
{"molecule": "O=C(Nc1cccc(NC(=O)N2CCN(c3ccccc3)CC2)c1)N1CCN(c2ccccc2)CC1", "fluorescence change (max-min)": -12.4}
{"molecule": "CCN=C1SC(CC(=O)Nc2ccc(C)cc2)C(=O)N1CC", "note": "(stereo unspecified)", "fluorescence change (max-min)": "-71.4 (active)"}
{"molecule": "O=C(CSc1nnc(-c2ccco2)n1Cc1ccccc1)NC(=O)NCc1ccco1", "fluorescence change (max-min)": -23.1}
{"molecule": "COc1ccc(C(C(O)C(=O)c2c[nH]c3ccccc23)N2CCN(c3ccccc3)CC2)cc1", "note": "(stereo unspecified)", "fluorescence change (max-min)": -6.79}
{"molecule": "CCn1c(NCCc2ccc(OC)c(OC)c2)nc2c1c(=O)n(C)c(=O)n2C", "fluorescence change (max-min)": -47.9}
{"molecule": "COc1ncnc2c1N=C1CC(C)(C)CC(N)=C1S2", "fluorescence change (max-min)": "136 (active)"}
{"molecule": "O=C(c1ccccc1)c1ccc(OC(=O)N2CCCC2)cc1", "fluorescence change (max-min)": -25.9}
{"molecule": "Nc1ccc(SCCN2C(=O)c3ccccc3C2=O)cc1", "fluorescence change (max-min)": -77.3}
{"molecule": "CCOc1ccc2nc(N3CCCN(C(=O)Nc4ccccc4C)CC3)c(C#N)cc2c1", "fluorescence change (max-min)": "246 (active)"}
{"molecule": "Cc1ccc2oc(=O)c3cnn(CC(=O)N4CCN(c5ccccn5)CC4)c3c2c1", "fluorescence change (max-min)": -22}
{"molecule": "CC(C)(C)c1cc(CN2CCN(CCC#N)CC2)cc(C(C)(C)C)c1O", "fluorescence change (max-min)": -27.3}
{"molecule": "CC(=O)OC(C)C[N+](C)(C)C", "note": "(stereo unspecified)", "fluorescence change (max-min)": "146 (active)"}
{"molecule": "CC(C)OCCCNc1ncnc2c1[nH]c1ccc(F)cc12", "fluorescence change (max-min)": -4.51}
{"molecule": "O=C(Cn1cc(C(=O)c2cccs2)c2ccccc21)NCc1cccs1", "fluorescence change (max-min)": -25}
{"molecule": "CCOc1cc(N2CCOCC2)c(OCC)cc1NC(=O)COc1cccc2cccnc12", "fluorescence change (max-min)": -39.2}
{"molecule": "O=C1c2ccccc2-c2ncnc3c(N4CCOCC4)cc(N4CCOCC4)c1c23", "fluorescence change (max-min)": -22.7}
{"molecule": "COc1ccc(N(C(=O)c2cccnc2)S(=O)(=O)c2ccc3c(c2)n(C)c(=O)n3C)cc1", "fluorescence change (max-min)": -59.4}
{"molecule": "COC(=O)c1ccc(CSc2nc3ccccc3c(=O)n2-c2cccc(OC)c2)o1", "fluorescence change (max-min)": -28.9}
{"molecule": "COc1ccc(N(CC(=O)NC(C)(C)C)C(=O)c2ccco2)cc1", "fluorescence change (max-min)": -53.4}
{"molecule": "O=C(Nc1nc(-c2ccc3c(c2)OCO3)cs1)c1ccncc1", "fluorescence change (max-min)": -52}
{"molecule": "COc1ccccc1N1CCN(C(=O)c2c(-c3c(Cl)cccc3Cl)noc2C)CC1", "fluorescence change (max-min)": -27}
{"molecule": "O=C(NCCC1=CCCCC1)C1CCN(Cc2cnn(-c3ccccc3)c2-n2cccc2)CC1", "fluorescence change (max-min)": -67.1}
{"molecule": "Fc1ccc2[nH]c3c(N4CCSCC4)ncnc3c2c1", "fluorescence change (max-min)": -68.8}
{"molecule": "COc1ccc(C2C(C(=O)N3CCN(c4ccc(OC)cc4)CC3)c3ccccc3C(=O)N2C)cc1", "note": "(stereo unspecified)", "fluorescence change (max-min)": -57.8}
{"molecule": "CCOC(=O)C1CCCN(C(=O)c2ccc(CS(=O)(=O)c3ccc(Br)cc3)o2)C1", "note": "(stereo unspecified)", "fluorescence change (max-min)": -59.9}
{"molecule": "CC1CCCC(C)N1C(=O)CN1CCN(c2nc(-c3ccc(F)cc3)cs2)CC1", "note": "(stereo unspecified)", "fluorescence change (max-min)": -9.73}
{"molecule": "Cc1cc(NC(=O)COc2ccc(Cl)cc2Cl)n(CCC#N)n1", "fluorescence change (max-min)": -13.8}
{"molecule": "c1ccc2c(c1)OCC(CNc1ncnc3nc[nH]c13)O2", "note": "(stereo unspecified)", "fluorescence change (max-min)": "1130 (active)"}
{"molecule": "CCOc1ccc2[nH]c(=O)c(CN(Cc3nnnn3Cc3ccccc3)CC3CCCO3)cc2c1", "note": "(stereo unspecified)", "fluorescence change (max-min)": -7.46}
{"molecule": "CCCN1CC=C2C(C#N)=C(N)C(C#N)(C#N)C(c3cc(OC)ccc3OC)C2C1", "note": "(stereo unspecified)", "fluorescence change (max-min)": 84.1}
{"molecule": "COc1ccc(Nc2oc(-c3ccccc3Cl)nc2C#N)cc1", "fluorescence change (max-min)": -74.3}
{"molecule": "Cc1nn2c(c1-c1ccccc1)N=C(c1ccco1)CC2c1ccccc1", "note": "(stereo unspecified)", "fluorescence change (max-min)": 5.67}
{"molecule": "COc1ccc2nc(N3CCCC(O)C3)c(C#N)cc2c1", "note": "(stereo unspecified)", "fluorescence change (max-min)": "176 (active)"}
{"molecule": "COc1ccccc1N1CCN(C(=O)c2cn(-c3ccccc3)nc2-c2cccnc2)CC1", "fluorescence change (max-min)": -73.3}
{"molecule": "COc1ccccc1NC1=NC(c2ccc(Cl)cc2)N=C(N)N1", "note": "(stereo unspecified)", "fluorescence change (max-min)": -38.9}
{"molecule": "O=C(CSCc1cccs1)N1CCCC1", "fluorescence change (max-min)": -76.4}
{"molecule": "CCN(CC)c1ccc2cc(C(=O)O)c(=O)oc2c1", "fluorescence change (max-min)": 137}
{"molecule": "CCOc1cc(-c2nc3cc(C)ccn3c2NCC2CCCO2)ccc1O", "note": "(stereo unspecified)", "fluorescence change (max-min)": -60.7}
{"molecule": "CC(=O)Nc1ccc(NC(=O)CN2CCCC(C)C2)c(Cl)c1", "note": "(stereo unspecified)", "fluorescence change (max-min)": -37.2}
{"molecule": "CN1C(=O)c2ccc(NC(=O)c3c(F)c(F)c(F)c(F)c3F)cc2C1=O", "fluorescence change (max-min)": -27.8}
{"molecule": "CCCOc1ccccc1C1CC(=O)Nc2cc3c(cc21)OCO3", "note": "(stereo unspecified)", "fluorescence change (max-min)": -71.7}
